Laboratory results published in PubChem BioAssay (NCATS).
Results filed as inconclusive are left out. Where a call stands in place of a potency, no number is given. Values without a mark were called inactive. Active and inactive are the calls of the source. Calls come from the whole dose curve; as a rule, active = well fitted cell-killing curve with a large enough effect; inconclusive = small, poorly fitted or top-dose-only effect, or effect the other way; inactive = flat fitted curve, though single readings scatter.

Assays:
Test in all cases: Primary qHTS to identify gynecologic anti-cancer compounds using libraries of approved drugs and bioactive compounds (AID 1345084); note: nearly all actives have a fitted effect of over 55% in size
[1] = test system: C33A; conditions: Gynecologic cancer cell panel viability, ATPlite luminescence, 48 h; series mostly up to 57.5 µM
In short: (§1)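 In this quantitative HTS, cell killing is estimated from loss of ATP-dependent luciferase light. Cells see five compound concentrations over a 48 h exposure.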

[2] = test system: CAOV3; conditions: Gynecologic cancer cell panel viability, ATPlite luminescence, 48 h; series mostly up to 57.5 µM
In short: as §1

[3] = test system: CASKI; conditions: Gynecologic cancer cell panel viability, ATPlite luminescence, 48 h; series mostly up to 57.5 µM
In short: as §1

[4] = test system: Es-2; conditions: Gynecologic cancer cell panel viability, ATPlite luminescence, 48 h; series mostly up to 57.5 µM
In short: as §1

[5] = test system: HeLa; conditions: Gynecologic cancer cell panel viability, ATPlite luminescence, 48 h; series mostly up to 57.5 µM
In short: as §1

[6] = test system: Hek293T; conditions: Gynecologic cancer cell panel viability, ATPlite luminescence, 48 h, control line for the selectivity index; series mostly up to 57.5 µM
In short: as §1

[7] = test system: JEG-3; conditions: Gynecologic cancer cell panel viability, ATPlite luminescence, 48 h; series mostly up to 57.5 µM
In short: as §1

[8] = test system: OV90; conditions: Gynecologic cancer cell panel viability, ATPlite luminescence, 48 h; series mostly up to 57.5 µM
In short: as §1

[9] = test system: PA-1; conditions: Gynecologic cancer cell panel viability, ATPlite luminescence, 48 h; series mostly up to 57.5 µM
In short: as §1

[10] = test system: SKOV3; conditions: Gynecologic cancer cell panel viability, ATPlite luminescence, 48 h; series mostly up to 57.5 µM
In short: as §1
Potency is the fitted concentration of half-maximal effect.

CC(=O)CCC(=O)O
Potency [1]: inactive
Potency [2]: inactive
Potency [3]: inactive
Potency [4]: inactive
Potency [5]: inactive
Potency [6]: inactive
Potency [7]: inactive
Potency [8]: inactive
Potency [9]: inactive
Potency [10]: inactive

Nc1ccc(S(=O)(=O)Nc2ccccc2)cc1
Potency [1]: inactive
Potency [2]: inactive
Potency [3]: inactive
Potency [4]: inactive
Potency [5]: inactive
Potency [6]: inactive
Potency [7]: inactive
Potency [8]: inactive
Potency [9]: inactive
Potency [10]: inactive

Oc1ccc(C(O)CNCCCCCCNCC(O)c2ccc(O)c(O)c2)cc1O (stereo not given)
Potency [1]: inactive
Potency [2]: inactive
Potency [3]: inactive
Potency [4]: inactive
Potency [5]: inactive
Potency [6]: inactive
Potency [7]: inactive
Potency [8]: inactive
Potency [9]: inactive
Potency [10]: inactive

C[C@@H](O)[C@H](N)C(=O)O
Potency [1]: inactive
Potency [2]: inactive
Potency [3]: inactive
Potency [4]: inactive
Potency [5]: inactive
Potency [6]: inactive
Potency [7]: inactive
Potency [8]: inactive
Potency [9]: inactive
Potency [10]: inactive

CC(O)COc1ccccc1 (stereo not given)
Potency [1]: inactive
Potency [2]: inactive
Potency [3]: inactive
Potency [4]: inactive
Potency [5]: inactive
Potency [6]: inactive
Potency [7]: inactive
Potency [8]: inactive
Potency [9]: inactive
Potency [10]: inactive

CCOc1nc2cccc(C(=O)O)c2n1Cc1ccc(-c2ccccc2-c2nn[nH]n2)cc1
Potency [1]: inactive
Potency [2]: inactive
Potency [3]: inactive
Potency [4]: inactive
Potency [5]: inactive
Potency [6]: inactive
Potency [7]: inactive
Potency [8]: inactive
Potency [9]: inactive
Potency [10]: inactive

CCCCCCCCCCCCOS(=O)(=O)O
Potency [1]: inactive
Potency [2]: inactive
Potency [3]: inactive
Potency [4]: inactive
Potency [5]: inactive
Potency [6]: inactive
Potency [7]: inactive
Potency [8]: inactive
Potency [9]: inactive
Potency [10]: inactive

CCCn1cnc2c1c(=O)n(CCCCC(C)=O)c(=O)n2C
Potency [1]: inactive
Potency [2]: inactive
Potency [3]: inactive
Potency [4]: inactive
Potency [5]: inactive
Potency [6]: inactive
Potency [7]: inactive
Potency [8]: inactive
Potency [9]: inactive
Potency [10]: inactive

CC1=C(/C=C/C(C)=C/C=C/C(C)=C/C(=O)O)C(C)(C)CCC1
Potency [1]: inactive
Potency [2]: inactive
Potency [3]: inactive
Potency [4]: inactive
Potency [5]: inactive
Potency [6]: inactive
Potency [7]: inactive
Potency [8]: inactive
Potency [9]: inactive
Potency [10]: inactive

O=C1N=C(O)CN1/N=C/c1ccc(-c2ccc([N+](=O)[O-])cc2)o1
Potency [1]: inactive
Potency [2]: inactive
Potency [3]: inactive
Potency [4]: inactive
Potency [5]: inactive
Potency [6]: inactive
Potency [7]: inactive
Potency [8]: inactive
Potency [9]: inactive
Potency [10]: inactive

O=C1c2c(O)cccc2Cc2cccc(O)c21
Potency [1]: inactive
Potency [2]: inactive
Potency [3]: inactive
Potency [4]: inactive
Potency [5]: inactive
Potency [6]: inactive
Potency [7]: inactive
Potency [8]: inactive
Potency [9]: inactive
Potency [10]: inactive

O=C(O)Cc1sc(-c2ccccc2)nc1-c1ccc(Cl)cc1
Potency [1]: inactive
Potency [2]: inactive
Potency [3]: inactive
Potency [4]: inactive
Potency [5]: inactive
Potency [6]: inactive
Potency [7]: inactive
Potency [8]: inactive
Potency [9]: inactive
Potency [10]: inactive

COc1ccc2cc1Oc1cc3c(cc1OC)CC[N+](C)(C)[C@H]3Cc1ccc(cc1)Oc1c(OC)c(OC)cc3c1[C@@H](C2)[N+](C)(C)CC3
Potency [1]: inactive
Potency [2]: inactive
Potency [3]: inactive
Potency [4]: inactive
Potency [5]: inactive
Potency [6]: inactive
Potency [7]: inactive
Potency [8]: inactive
Potency [9]: inactive
Potency [10]: inactive

CCCCN(CCCC)CCCOC(=O)c1ccc(N)cc1
Potency [1]: inactive
Potency [2]: inactive
Potency [3]: inactive
Potency [4]: inactive
Potency [5]: inactive
Potency [6]: inactive
Potency [7]: inactive
Potency [8]: inactive
Potency [9]: inactive
Potency [10]: inactive

C[C@@H]1C[C@H]2[C@@H]3C[C@H](F)C4=CC(=O)C=C[C@]4(C)[C@@]3(F)[C@@H](O)C[C@]2(C)[C@@]1(O)C(=O)CO
Potency [1]: inactive
Potency [2]: inactive
Potency [3]: inactive
Potency [4]: inactive
Potency [5]: inactive
Potency [6]: inactive
Potency [7]: inactive
Potency [8]: inactive
Potency [9]: inactive
Potency [10]: inactive

O=C1Nc2ccc(Cl)cc2[C@@](C#CC2CC2)(C(F)(F)F)O1
Potency [1]: inactive
Potency [2]: inactive
Potency [3]: inactive
Potency [4]: inactive
Potency [5]: inactive
Potency [6]: inactive
Potency [7]: inactive
Potency [8]: inactive
Potency [9]: inactive
Potency [10]: inactive

CC(=O)Oc1ccc(C2(c3ccc(OC(C)=O)cc3)C(=O)Nc3ccccc32)cc1
Potency [1]: inactive
Potency [2]: inactive
Potency [3]: inactive
Potency [4]: inactive
Potency [5]: inactive
Potency [6]: inactive
Potency [7]: inactive
Potency [8]: 8.91 µM (active)
Potency [9]: inactive
Potency [10]: inactive

NC(N)=NCCC[C@H](N)C(=O)O
activity change, negative = cytotoxicity [1]: -3.38% [at 6.55 µM]
activity change, negative = cytotoxicity [2]: 24.7% [at 6.55 µM]
activity change, negative = cytotoxicity [3]: 1.66% [at 6.55 µM]
activity change, negative = cytotoxicity [4]: 2.88% [at 6.55 µM]
activity change, negative = cytotoxicity [5]: 8.2% [at 6.55 µM]
activity change, negative = cytotoxicity [6]: 14.9% [at 6.55 µM]
activity change, negative = cytotoxicity [7]: 7.79% [at 6.55 µM]
activity change, negative = cytotoxicity [8]: 6.81% [at 6.55 µM]
activity change, negative = cytotoxicity [9]: 23.1% [at 6.55 µM]
activity change, negative = cytotoxicity [10]: 0% [at 6.55 µM]

CC1(C)Oc2ccc(C#N)cc2[C@@H](N2CCCC2=O)[C@@H]1O
Potency [1]: inactive
Potency [2]: inactive
Potency [3]: inactive
Potency [4]: inactive
Potency [5]: inactive
Potency [6]: inactive
Potency [7]: inactive
Potency [8]: inactive
Potency [9]: inactive
Potency [10]: inactive

c1ccc(CN(CC2=NCCN2)c2ccccc2)cc1
Potency [1]: inactive
Potency [2]: inactive
Potency [3]: inactive
Potency [4]: inactive
Potency [5]: inactive
Potency [6]: inactive
Potency [7]: inactive
Potency [8]: inactive
Potency [9]: inactive
Potency [10]: inactive

CCN(CC)C(C)CN1c2ccccc2Sc2ccccc21 (stereo not given)
Potency [1]: inactive
Potency [2]: inactive
Potency [3]: inactive
Potency [4]: inactive
Potency [5]: inactive
Potency [6]: inactive
Potency [7]: inactive
Potency [8]: inactive
Potency [9]: inactive
Potency [10]: inactive
